# Source: PubChem BioAssay (NCATS)
# Several values for one entry are separate records, joined by “and”; a condition that tells them apart may be missing. Identical values can stand only once. Records with an inconclusive call do not appear. Where a call stands in place of a potency, no number is given. Values without a mark were called inactive. Activity calls are given as the source filed them. The call rests on the fitted dose curve; in most records, active means well fitted curve in the direction sought with a large enough effect; inconclusive means small, poorly fitted or top-dose-only effect, or another doubt; inactive means no such curve, though single readings can be large; an effect the other way counts as inactive or inconclusive.
# Tests used:
# [1] = Vero cells viability qHTS for Zika virus inhibitors (AID 1347167); further: potency means the concentration at half of the fitted maximal effect
# In short: (§1)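 To flag cytotoxic protease inhibitors, viability is measured by ATP-dependent luminescence (CellTiter Glo) after cells attached overnight receive compound for 24 to 48 hours in DMEM with 4% FBS.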
# [2] = HepG2 cells viability qHTS for Zika virus inhibitors (AID 1347168)
# In short: as §1
# [3] = molecular target: Lysine-specific demethylase 5B (Homo sapiens) (UniProt Q9UGL1); assay: Optimization screen for KDM5B Histone Demethylases FDH coupled qHTS against the LOPAC library (AID 1347166)
# In short: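 KDM5BDeltaAP (200nM final) in 50mM HEPES pH 7.5, 0.01% Tween-20 was preincubated with compound for 10 min at room temperature. A substrate mix of 12.5uM H3K4Me3, 25uM a-ketoglutarate, ascorbate, Fe2+, NAD+ and formaldehyde dehydrogenase was then added. NADH fluorescence (340/450 nm) was read initially and after 30 min.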
# [4] = Tertiary RLuc qRT-PCR qHTS assay for Zika virus inhibitors (AID 1347169); further: top concentration of the series differs between compounds; nearly all actives have a fitted effect of over 55% in size
# In short: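 Orthogonal cell-based readout: luminescence measured 1-1.5 hrs after adding live-cell Renilla substrate to Vero cells that had been infected with ZIKV-RLuc (MOI 1-2) post-compound, incubated 48-72 hrs at 37 degrees C.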
# [5] = OV-KATE Cancer Cell Toxicity qHTS against the NCATS CANVASS Library (AID 1347345)
# In short: (§2)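 Toxicity is measured over 72 h of compound exposure at 37 degrees C under 5% CO2. Each well holds 1000 cells, pre-incubated for 4 hours before dosing across an 11-point range. CellTiter-Glo luminescence gives viability.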
# [6] = HPAF-II Cancer Cell Toxicity qHTS against the NCATS CANVASS Library (AID 1347346); settings: HPAF-II viability, CellTiter-Glo ATP luminescence, 72 h; further: potency means the concentration at half of the fitted maximal effect; nearly all actives have a fitted effect of over 55% in size
# In short: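 Cytotoxicity read-out was CellTiter-Glo luminescence after 72 h at 37 degrees C exposure of HPAF-II cells (1000/well) to compounds in an 11-point titration.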
# [7] = UWB1.289 Cancer Cell Toxicity qHTS against the NCATS CANVASS Library (AID 1347347); further: nearly all actives have a fitted effect of over 60% in size
# In short: as §2
# [8] = OV-SAHO Cancer Cell Toxicity qHTS against the NCATS CANVASS Library (AID 1347348); further: nearly all actives have a fitted effect of over 55% in size
# In short: as §2
# [9] = SW1088 Cancer Cell Toxicity qHTS against the NCATS CANVASS Library (AID 1347350); settings: SW1088 viability, CellTiter-Glo luminescence, 72 h; at 38.3 µM (top of the series); further: nearly all actives have a fitted effect of over 75% in size
# In short: as §2
# [10] = U-118MG Cancer Cell Toxicity qHTS against the NCATS CANVASS Library (AID 1347351)
# In short: as §2
# [11] = COV-362 Cancer Cell Toxicity qHTS against the NCATS CANVASS Library (AID 1347352)
# In short: (§3)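 Toxicity was measured as CellTiter-Glo luminescence after 72 h exposure to an 11-point compound series. Compound was added to 1000 cells/well 4 h after seeding.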
# [12] = A2780 Cisplatin Sensitive Ovarian Cancer Cell Toxicity qHTS against the NCATS CANVASS Library (AID 1347353); settings: A2780 ovarian cancer viability, ATPLite luminescence, 72 h; at 46.1 µM (top of the series); further: nearly all actives have a fitted effect of over 60% in size
# In short: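 Cisplatin-sensitive A2780 ovarian cells (750/well) received compound in 11 concentrations, and were incubated 72 h at 37 °C. ATP content was measured by ATPLite luminescence; bortezomib served as control.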
# [13] = UWB1.289-WTBRCA1 Cancer Cell Toxicity qHTS against the NCATS CANVASS Library (AID 1347354)
# In short: as §3
# [14] = HEK-293 Cancer Cell Toxicity qHTS against the NCATS CANVASS Library (AID 1347355); settings: HEK-293 viability, CellTiter-Glo luminescence, 72 h; at 46.1 µM (top of the series); further: nearly all actives have a fitted effect of over 65% in size
# In short: as §3
# [15] = HPAF-II 24hr Apoptosis Induction qHTS against the NCATS CANVASS Library (AID 1347356)
# In short: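 Caspase-Glo 3/7 luminescence, read after 15 min room-temperature development, measures apoptosis in HPAF-II cells treated 24 h at 37 degrees C with an 11-point concentration series; 500 cells/well; doxorubicin control.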
# [16] = HEK293 18hr Apoptosis Induction qHTS against the NCATS CANVASS Library (AID 1347357)
# In short: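 Caspase-Glo 3/7 luminescence (15 min, room temperature) measured apoptosis after an 18-hour, 37 degrees C exposure of HEK293 cells (500 cells/well) to compounds in 11 points.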
# [17] = HPAF-II 12hr Apoptosis Induction qHTS against the NCATS CANVASS Library (AID 1347358)
# In short: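 Caspase-3/7 activation by DEVD-substrate luminescence (Caspase-Glo 3/7, 15 min, room temperature) after a 12-hour compound exposure in 11 concentrations, of HPAF-II pancreatic cells seeded at 500/well in DMEM with 10% FBS.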
# [18] = HEK293 24hr Apoptosis Induction qHTS against the NCATS CANVASS Library (AID 1347359)
# In short: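 HEK293 cells (500/well, DMEM + 10% FBS) were exposed to compounds in an 11-point series for 24 hours at 37 degrees C, then caspase-3/7 activity was read by Caspase-Glo DEVD luciferase luminescence after 15 min.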
# [19] = HPAF-II 18hr Apoptosis Induction qHTS against the NCATS CANVASS Library (AID 1347360)
# In short: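 Caspase-3/7 activation was measured with luminescent Caspase-Glo 3/7 reagent (15 min, RT) in HPAF-II cancer cells (500 cells/well). Before detection, cells had been treated for 18 h at 37 C with compounds (11 points).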
# Chain of Lysine-specific demethylase 5B (Homo sapiens) (Q9UGL1 whole entry, looked up): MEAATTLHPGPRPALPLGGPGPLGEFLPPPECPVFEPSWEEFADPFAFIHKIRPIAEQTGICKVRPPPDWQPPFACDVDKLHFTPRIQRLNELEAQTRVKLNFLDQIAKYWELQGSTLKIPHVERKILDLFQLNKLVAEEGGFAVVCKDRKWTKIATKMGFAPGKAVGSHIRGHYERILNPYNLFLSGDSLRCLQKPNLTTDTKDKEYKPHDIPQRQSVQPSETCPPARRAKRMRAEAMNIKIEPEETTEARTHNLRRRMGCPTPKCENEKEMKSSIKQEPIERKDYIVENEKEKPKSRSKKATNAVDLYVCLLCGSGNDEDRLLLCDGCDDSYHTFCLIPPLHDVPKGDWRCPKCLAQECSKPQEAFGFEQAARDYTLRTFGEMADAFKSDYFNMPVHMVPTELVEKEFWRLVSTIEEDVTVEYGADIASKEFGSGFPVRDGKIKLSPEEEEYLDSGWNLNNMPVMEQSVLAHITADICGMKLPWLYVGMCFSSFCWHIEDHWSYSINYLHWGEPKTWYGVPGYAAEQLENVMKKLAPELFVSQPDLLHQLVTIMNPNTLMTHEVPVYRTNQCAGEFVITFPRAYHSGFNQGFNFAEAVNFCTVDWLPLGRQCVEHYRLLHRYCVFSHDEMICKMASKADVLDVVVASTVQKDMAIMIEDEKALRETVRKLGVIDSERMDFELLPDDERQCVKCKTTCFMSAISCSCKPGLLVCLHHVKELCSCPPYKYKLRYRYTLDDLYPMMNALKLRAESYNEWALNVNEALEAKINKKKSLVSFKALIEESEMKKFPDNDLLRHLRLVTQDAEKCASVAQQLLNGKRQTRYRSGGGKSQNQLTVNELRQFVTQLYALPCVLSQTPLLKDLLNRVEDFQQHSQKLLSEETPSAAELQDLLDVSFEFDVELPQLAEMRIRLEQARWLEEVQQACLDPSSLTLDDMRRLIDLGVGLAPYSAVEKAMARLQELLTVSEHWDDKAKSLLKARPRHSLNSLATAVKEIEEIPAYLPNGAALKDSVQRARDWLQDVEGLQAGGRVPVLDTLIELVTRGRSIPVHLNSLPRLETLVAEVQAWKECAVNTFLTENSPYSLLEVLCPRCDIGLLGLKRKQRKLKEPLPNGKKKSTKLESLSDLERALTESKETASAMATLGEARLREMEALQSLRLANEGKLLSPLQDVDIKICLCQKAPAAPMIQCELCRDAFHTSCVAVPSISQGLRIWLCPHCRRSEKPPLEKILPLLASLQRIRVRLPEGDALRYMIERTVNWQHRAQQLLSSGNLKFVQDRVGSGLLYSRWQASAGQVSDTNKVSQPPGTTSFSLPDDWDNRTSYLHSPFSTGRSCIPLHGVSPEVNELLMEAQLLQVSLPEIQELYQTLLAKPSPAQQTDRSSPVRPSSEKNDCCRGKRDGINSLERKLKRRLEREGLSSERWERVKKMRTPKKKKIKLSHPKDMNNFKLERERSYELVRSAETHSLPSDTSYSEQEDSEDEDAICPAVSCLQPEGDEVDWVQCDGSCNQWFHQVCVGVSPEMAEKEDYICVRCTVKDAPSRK
structure (smiles),measurement,setting,value
O=C1Cc2cc(CCN3CCN(c4nsc5ccccc45)CC3)c(Cl)cc2N1,Potency,[1],inactive
same,outcome,[2],inactive
O=C(Nc1ccc([N+](=O)[O-])cc1Cl)c1cc(Cl)ccc1O,Potency,[1],0.415 µM (active)
C[C@H]1c2cccc(O)c2C(O)=C2C(=O)[C@]3(O)C(O)=C(C(N)=O)C(=O)[C@@H](N(C)C)[C@@H]3[C@@H](O)[C@@H]21,Potency,[1],inactive
same,outcome,[2],inactive
COc1ccccc1OCC(O)CN1CCN(CC(=O)Nc2c(C)cccc2C)CC1 (configuration not stated),outcome,[3],inactive
CCC1(c2ccccc2)C(=O)NCNC1=O,outcome,[3],inactive
CN(C)c1nc(N(C)C)nc(N(C)C)n1,outcome,[3],inactive
CN(C)C(=O)C(CCN1CCC(O)(c2ccc(Cl)cc2)CC1)(c1ccccc1)c1ccccc1,outcome,[3],inactive
COc1cc2nc(N3CCN(C(=O)c4ccco4)CC3)nc(N)c2cc1OC,Potency,[1],inactive
same,outcome,[2],inactive
CCc1cccc2c3c([nH]c12)C(CC)(CC(=O)O)OCC3 (configuration not stated),outcome,[3],inactive
O=C(c1ccc(F)cc1)C1CCN(CCn2c(=O)[nH]c3ccccc3c2=O)CC1,outcome,[3],inactive
same,Potency,[1],inactive
same,outcome,[2],inactive
same,Potency,[4],inactive
CN(C)CCCN1c2ccccc2CCc2ccc(Cl)cc21,outcome,[3],inactive
O=c1c(O)c(-c2ccc(O)c(O)c2)oc2cc(O)cc(O)c12,outcome,[3],inactive
same,"activity change, negative = inhibition",[4],52.3% [at 5.25 µM] and 65.1% [at 0.997 µM]
CCOC(=O)Nc1ccc(NCc2ccc(F)cc2)nc1N,Potency,[1],inactive
same,outcome,[2],inactive
same,Potency,[4],inactive
CC1COc2c(N3CCN(C)CC3)c(F)cc3c(=O)c(C(=O)O)cn1c23 (configuration not stated),Potency,[1],inactive
same,outcome,[2],inactive
same,Potency,[4],inactive
CN1CCC(=C2c3ccccc3CC(=O)c3sccc32)CC1,outcome,[3],inactive
O=c1[nH]cc(F)c(=O)[nH]1,outcome,[3],inactive
CN(Cc1cnc2nc(N)nc(N)c2n1)c1ccc(C(=O)N[C@@H](CCC(=O)O)C(=O)O)cc1,Potency,[1],inactive
same,outcome,[2],inactive
same,Potency,[4],inactive
Cc1ccccc1N1C(=O)c2cc(S(N)(=O)=O)c(Cl)cc2NC1C (configuration not stated),Potency,[1],inactive
same,outcome,[2],inactive
same,Potency,[4],inactive
CN1CCN(C2=Nc3cc(Cl)ccc3Nc3ccccc32)CC1,outcome,[3],inactive
CC(C)C(=O)Nc1ccc([N+](=O)[O-])c(C(F)(F)F)c1,outcome,[3],inactive
Cc1cc(C(C)(C)C)c(O)c(C)c1CC1=NCCN1,outcome,[3],inactive
COc1cc2c(c(OC)c1OC)-c1ccc(OC)c(=O)cc1[C@@H](NC(C)=O)CC2,outcome,[3],inactive
Cn1c(=O)c2c(ncn2C)n(C)c1=O,outcome,[3],inactive
CC(C)(C)C(=O)Oc1ccc(S(=O)(=O)Nc2ccccc2C(=O)NCC(=O)O)cc1,Potency,[1],inactive
same,outcome,[2],inactive
same,Potency,[4],inactive
Cn1ccc2cc3c(cc21)CCN3C(=O)Nc1cccnc1,outcome,[3],inactive
same,Potency,[1],inactive
same,outcome,[2],inactive
same,Potency,[4],inactive
COc1ccc2[nH]cc(CCNC(C)=O)c2c1,outcome,[5],inactive
same,Potency,[6],5.95 µM (active)
same,outcome,[7],inactive
same,outcome,[8],inactive
same,outcome,[9],inactive
same,outcome,[10],inactive
same,outcome,[11],inactive
same,outcome,[12],inactive
same,outcome,[13],inactive
same,outcome,[14],inactive
same,outcome,[15],inactive
same,outcome,[16],inactive
same,outcome,[17],inactive
same,outcome,[18],inactive
same,outcome,[19],inactive
O=C1c2c(O)ccc(O)c2C(=O)c2c(NCCNCCO)ccc(NCCNCCO)c21,outcome,[3],inactive
NCCCCCC(=O)O,outcome,[3],inactive
Cc1cnc(C(=O)NCCc2ccc(S(=O)(=O)NC(=O)NC3CCCCC3)cc2)cn1,outcome,[3],inactive
same,Potency,[1],inactive
same,outcome,[2],inactive
same,Potency,[4],inactive
CC12CC3CC(C)(C1)CC(N)(C3)C2,outcome,[3],inactive
